# Bioassay records (PubChem)
# FBW7 activator: human FBW7 E3 ligase activation, primary screen. Q969H0. AlphaScreen FBW7–phospho-cyclin E peptide binding, activator screen. normalized activity (activation), % at 26.1 µM. 650,000 compounds, 0.13% hits. AID 1259310; in the data active = normalized activity above about 1.9%;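 also: purified mutant Fbw7 with reduced substrate affinity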
# MITF primary: human MITF inhibition, primary screen. AlphaScreen MITF homodimerization, bead proximity signal. O75030. inhibition, % at 2.6 µM. 650,000 compounds, 0.91% hits; in the data active = inhibition above about 50%
# Target sequence (O75030 whole entry, looked up): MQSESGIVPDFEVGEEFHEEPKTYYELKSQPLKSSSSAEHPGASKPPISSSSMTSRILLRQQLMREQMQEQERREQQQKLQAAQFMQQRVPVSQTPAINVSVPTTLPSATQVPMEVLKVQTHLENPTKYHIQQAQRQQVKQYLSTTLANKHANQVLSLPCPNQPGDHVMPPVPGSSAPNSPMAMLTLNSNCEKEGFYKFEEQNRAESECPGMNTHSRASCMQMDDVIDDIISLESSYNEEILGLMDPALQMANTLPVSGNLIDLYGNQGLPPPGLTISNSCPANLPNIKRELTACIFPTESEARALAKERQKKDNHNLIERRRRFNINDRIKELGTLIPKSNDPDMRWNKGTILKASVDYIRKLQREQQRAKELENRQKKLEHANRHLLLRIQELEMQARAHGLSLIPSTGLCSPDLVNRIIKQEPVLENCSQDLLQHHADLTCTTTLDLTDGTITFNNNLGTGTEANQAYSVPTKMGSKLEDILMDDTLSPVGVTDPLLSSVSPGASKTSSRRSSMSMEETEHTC
# TEAD-YAP inh: TEAD-YAP interaction inhibition; 640,000 compounds, 1.4% hits; inhibition, % at 9.12 µM; HEK-TIYL cells, TEAD-Gal4/YAP UAS-luciferase luminescence; in the data active = inhibition above about 32%
# GPR151 activ: human GPR151 activation | activation, % at 11.2 µM | 650,000 compounds, 1% hits | PathHunter beta-arrestin GPR151 cells, luminescence; in the data active = activation above about 4.9%
# GPR151 conf act: human GPR151 activation, confirmation screen; activation, % at 11.2 µM; 6,700 tested, under 10 active; shares compounds with GPR151 activ; GPR151 PathHunter beta-arrestin cells, luminescence, 90 min; % of EA-reagent control over plate median;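 active = mean percent activation across replicates above the confirmation screen cutoff of 4.91%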
# GPR119 counter: activates human GPR119 in a GPR151 counter-screen. 6,700 compounds, 0.3% hits. activation, % at 11.2 µM. GPR119 PathHunter beta-arrestin cells, luminescence, 90 min; 0 = compound-well median, 100 = enzyme-acceptor control. shares compounds with GPR151 activ. AID 1508611;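 active = mean percent activation in the counterscreen above 29.09%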;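 also: counterscreen on off-target GPR119 to flag nonselective hits from the GPR151 activator screen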
# A number is an active result; 0 = inactive; - = no result shown; ! = not confirmed by another sample. In the library only some 3.5% were active in any assay of this set; here they are far more common.
SMILES,FBW7 activator,MITF primary,TEAD-YAP inh,GPR151 activ,GPR151 conf act,GPR119 counter
Cc1ccc(CN2CCN(Cc3cccc4nccnc34)CC2CCO)cc1 (configuration not stated),0,0,0,6.7,0,0
CCOc1ccc(NS(=O)(=O)c2ccc3c(c2)n(C)c(=O)n3C)cc1,0,0,0,15,0,0
CC1(C)CC(=O)C2=C(C1)OC1=C(C(=O)CC(C)(C)C1)C2c1cc(Cl)cc(Cl)c1OCc1ccc(Cl)cc1Cl,0,0,0,5.5,0,0
CC1=CCC2C(=O)N(C(C)c3ccccc3)C(=O)C2C1 (configuration not stated),0,0,0,7.5,0,0
COCCCNC(=O)/C(C#N)=C/c1cc(C)n(-c2ccc(C)cc2)c1C,0,0,0,0,-,-
Cc1c(C(=O)OCC(=O)c2ccccc2Cl)cccc1[N+](=O)[O-],0,0,0,0,-,-
O=C(COc1ccccc1)Nc1nnc(-c2ccccc2)o1,0,0,0,6.0,0,0
CCN(CC)c1nc(NCc2cccc(C(F)(F)F)c2)nc(NCc2ccc3c(c2)OCO3)n1,0,0,0,6.4,0,0
Cc1cc(C)cc(N(C(C)C(=O)NCc2ccccn2)S(C)(=O)=O)c1 (configuration not stated),0,0,0,0,-,-
CC(C)(Oc1ccc(Cl)cc1)C(=O)NC1=NCCS1,0,0,0,0,-,-
CCOc1ccc(CCNC(=O)c2[nH]c(C)c(C(C)=O)c2C)cc1OCC,0,0,0,14.2,0,0
COC(=O)c1ccc(/C=N/Nc2ccccc2[N+](=O)[O-])cc1,0,0,0,4.9,0,0
COCC(C)NC(=O)c1ccc(OC2CCN(Cc3ccccn3)CC2)cc1 (configuration not stated),0,0,0,5.8,0,0
Cc1ccc(CN2CCN(S(=O)(=O)c3ccc(C)cc3)CC2)cc1,0,0,0,0,-,-
COc1cccc2cc(-c3csc(NC(=O)CCC(=O)N4CCC(C(N)=O)CC4)n3)c(=O)oc12,0,0,0,5.2,0,0
Clc1ccc(CSc2nnnn2-c2ccccc2)cc1,0,0,0,0,-,-
NC(=O)/C(=C\c1ccco1)NC(=O)c1ccccc1Br,0,0,0,6.6,0,0
O=C(NC1CCCCC1)[C@H]1C=CCN1C(=O)C1CC1,0,0,0,7.4,0,0
O=C1C2CCCCC2C(=O)N1c1ccc2c(c1)CCC2 (configuration not stated),0,0,0,0,-,-
O=C(CN1C(=O)C2C3CCC(C3)C2C1=O)Nc1ccc(-n2cnnn2)cc1 (configuration not stated),0,0,0,5.1,0,0
Cc1nc2sccn2c1C(=O)N/N=C/c1cccc2ccccc12,0,0,0,0,-,-
Cc1ccc(N2C(=O)CC(Sc3ccc(F)cc3)C2=O)cc1 (configuration not stated),0,0,0,0,-,-
CC1=C(C(=O)Nc2ccccc2C)C(c2ccco2)C(C#N)=C(SCC(=O)OCc2ccccc2)N1 (configuration not stated),0,0,0,0,-,-
COc1ccc(CNC(=O)C(=O)NCc2ccco2)cc1,0,0,0,0,-,-
Cc1ccnc(NS(=O)(=O)c2ccc([N+](=O)[O-])cc2)n1,0,0,0,7.5,0,0
SMILES,FBW7 activator,MITF primary,TEAD-YAP inh,GPR151 activ,GPR151 conf act,GPR119 counter
CCN(CC)c1ccc2cc(/C(C)=N/NC(N)=S)c(=O)oc2c1,0,0,0,0,-,-
COC(=O)C(C)n1c(=O)c2c(nc3n(-c4cc(C)cc(C)c4)c(C)c(C)n23)n(C)c1=O (configuration not stated),0,0,0,0,-,-
O=S(=O)(NCC1CCCO1)c1ccc(-c2ccc(Cl)cc2)cc1 (configuration not stated),0,0,0,7.4,0,0
COc1ccc(CNc2nc3nc(C)c(C)c(=O)n3[nH]2)cc1,0,0,0,5.5,0,0
CCOC(=O)C1(CC)NC(c2cccs2)C2C(=O)N(CC)C(=O)C21 (configuration not stated),0,0,0,0,-,-
CCC(=O)C1=C(c2ccc(C(C)(C)C)cc2)N(C(=O)CC)n2cnnc2S1,0,0,67,6.4,0,0
O=C(Nc1nc(-c2ccccc2)c(C(=O)c2ccccc2)s1)c1ccccc1[N+](=O)[O-],0,0,0,5.0,0,0
CC(=O)Nc1ccc(S(=O)(=O)c2ccc([N+](=O)[O-])cc2)cc1,0,0,0,0,-,-
COC(=O)Cn1cc(/C=C2/NC(=O)N(c3cccc(Cl)c3)C2=O)c2ccccc21,0,0,0,0,-,-
COc1cccc(CSc2nc(-c3cccs3)cc(-c3ccccc3)c2C#N)c1,0,0,0,0,-,-
O=C(OCC(=O)N1CCCCCC1)c1cc(=O)[nH]c(=O)[nH]1,0,0,0,0,-,-
O=C(Nc1cc([N+](=O)[O-])ccc1Cl)c1ccco1,0,0,0,0,-,-
CCOC(=O)N1CCN(C(=O)Cn2cc(NC(=O)Cc3ccccc3OC)cn2)CC1,0,0,0,9.1,0,0
CCOC(=O)C1(N(CC)CC)Sc2cc(C)ccc2NC1=O (configuration not stated),0,0,0,0,-,-
COc1ccc(CN2CCC(C(=O)N3CCc4ccccc4C3)CC2)cc1,0,0,0,0,-,-
COc1cccc(-n2cc(C(=O)NCCC(=O)N3CC(C)CC(C)C3)c3ccccc3c2=O)c1 (configuration not stated),0,0,0,0,-,-
COc1ccc(-n2nc3c(c2NC(=O)c2c(F)cccc2F)CS(=O)(=O)C3)cc1,0,0,0,7.1,0,0
COc1ccc(C2=NS(=O)(=O)N(C)C(C(=O)NC(C)C)=C2)cc1,0,0,0,0,-,-
CC(C)[C@@H]1NC(=O)[C@H]2CN(C(=O)c3ccc(Cl)cc3)CCN2C1=O,0,0,0,0,-,-
COCCOCCCN1CCC2(CC1)NC(=O)Cc1ccccc12,0,0,0,0,-,-
O=[N+]([O-])c1ccc(S(=O)(=O)N2CCN(Cc3ccccc3F)CC2)cc1,0,0,0,0,-,-
CCOc1ccc(C(C)NC(=O)c2ccc(F)cc2)cc1 (configuration not stated),0,0,0,0,-,-
Cc1ccc(C(=O)N(C)c2ccccc2)cc1,0,0,0,5.0,0,0
CCOC(=O)/C(Cl)=N\Nc1ccccc1,0,0,0,0,-,-
CCc1ccc2[nH]c(=O)c(CN(CCO)Cc3nnnn3C3CCCC3)cc2c1,0,0,0,0,-,-
Cc1cc2c(cc1S(=O)(=O)Nc1ccccc1Br)OCCN2C,0,0,0,9.7,0,0
CCOC(=O)c1c(CSc2nc3ccccc3s2)n(-c2ccccc2)c2cc(Br)c(OC(C)=O)cc12,0,0,0,0,-,-
CC1(C)CC(=O)C2=C(C1)N(c1ccccc1)C(=O)CC2c1ccccc1 (configuration not stated),0,0,0,6.8,0,0
O=C(CN1c2cccc3cccc(c23)S1(=O)=O)Nc1ccc(Br)cc1F,0,0,0,7.1,0,0
N#CC1=C(N)Oc2cc(N)ccc2C1c1ccc(Br)cc1 (configuration not stated),0,0,0,0,-,-
